{"source": "PubChem BioAssay (Tox21)", "note": "Inconclusive results are not listed. Where a call stands in place of a potency, no number is given. Active and inactive are the calls of the source. Calls follow the shape of the dose curve; as a rule, active = well fitted cell-killing curve with a large enough effect in the repeat runs; inconclusive = weak or mixed curves, or effect the other way; inactive = flat fitted curve, though single readings scatter.", "data": [{"test": "qHTS RealTime-Glo MT Cell Viability Assay in HEK293 cells - 0 hour (AID 1224880); also: top concentration of the series differs between compounds; nearly all actives have a fitted effect of over 45% in size", "conditions": "RealTime-Glo luminescence; series mostly up to 76.8 µM; activity change, negative = cytotoxicity: at the top concentration", "description": "U.S. Tox21 Program National Center for Advancing Translational Sciences [NCATS] NIH Chemical Genomics Center [NCGC] U.S. Environmental Protection Agency [EPA] National Institutes of Environmental Health Sciences [NIEHS] National Toxicology Program [NTP] U.S. Food and Drug Administration [FDA] Tox21 Assay Overview: Measure of cell viability is critical in the cell-base assay. Analysis of cell viability is necessary for the characterization of cell responses to cytotoxic drugs and environmental stress. A RealTime-Glo MT Cell Viability Assay to monitor cell viability in real time of continues cell culture during 40 hours of compound treatment was used to screen Tox21 10K library compounds in Hek293 cells. The RealTime-Glo MT Cell Viability Assay is a nonlytic, homogeneous, bioluminescent method to measure cell viability in real time using a simple, plate-based method. The assay involves adding NanoLuc luciferase and a cell-permeant prosubstrate to cells in culture. Viable cells reduce the proprietary prosubstrate to generate a substrate for NanoLuc luciferase. This substrate diffuses from cells into the surrounding culture medium, where it is rapidly used by the NanoLuc Enzyme to produce a luminescent signal. The signal correlates with the number of viable cells, making the assay well suited for cytotoxicity studies.\nTox21 Assay Protocol Summary: The mixture of Hek293 cell suspension and reagents were dispensed at 600cells/6 ul/well in 1536-well tissue culture treated black solid bottom plates using a Multidrop dispenser. After the assay plates were incubated at a 37 C/5% CO2 incubator for 5 hours, 23 nL of compounds dissolved in DMSO, positive and negative controls was transferred to the assay plate by a pintool work station. The plates were incubated at 37 C for 40 hours. The luminescence intensity were measured at 0h, 8h, 16h, 24h, 32h and 40h time points using ViewLux plate reader during compound treatment.", "values": [{"smiles": "N#CCCCl", "Potency": "inactive"}, {"smiles": "O=C1C=CC(=O)C=C1", "Potency": "inactive"}, {"smiles": "COP(=S)(OC)Oc1ccc([N+](=O)[O-])cc1", "Potency": "inactive"}, {"smiles": "C=CC(=O)OCCO", "Potency": "inactive"}, {"smiles": "Oc1ccc(-c2ccccc2)cc1", "Potency": "inactive"}, {"smiles": "O=C(CCl)c1ccccc1", "Potency": "inactive"}, {"smiles": "Nc1ccc(Cl)c(Cl)c1", "Potency": "inactive"}, {"smiles": "C=CCN(CC=C)C(=O)C(Cl)Cl", "Potency": "inactive"}, {"smiles": "CCOc1cc(C=O)ccc1O", "Potency": "inactive"}, {"smiles": "CCCCC(CC)COC(=O)Cl", "note": "(stereo not given)", "Potency": "inactive"}, {"smiles": "C#CCOS(=O)OC1CCCCC1Oc1ccc(C(C)(C)C)cc1", "note": "(stereo not given)", "Potency": "inactive"}, {"smiles": "O=[N+]([O-])c1cccc2ccccc12", "Potency": "inactive"}, {"smiles": "CCCCCCCCC(=O)NCc1ccc(O)c(OC)c1", "Potency": "inactive"}, {"smiles": "Nc1ccc(Cl)cc1N", "activity change, negative = cytotoxicity": "-16.2% (inactive)"}, {"smiles": "CC(C)c1ccc(CO)cc1", "Potency": "inactive"}, {"smiles": "O=P(Oc1ccccc1)(Oc1ccccc1)Oc1ccccc1", "Potency": "inactive"}, {"smiles": "COC(=O)c1sccc1S(=O)(=O)NC(=O)Nc1nc(C)nc(OC)n1", "Potency": "inactive"}, {"smiles": "c1nc[nH]n1", "Potency": "inactive"}, {"smiles": "Brc1ccc(Oc2cc(Br)c(Br)cc2Br)c(Br)c1", "Potency": "inactive"}, {"smiles": "CCCCCCCCOC(=O)c1ccccc1C(=O)OCCCCCCCC", "Potency": "inactive"}, {"smiles": "CCC(C)c1cc([N+](=O)[O-])cc([N+](=O)[O-])c1O", "note": "(stereo not given)", "Potency": "inactive"}, {"smiles": "Oc1cc(Cl)c(Cl)cc1Cl", "Potency": "inactive"}, {"smiles": "NNC(=S)NN", "Potency": "inactive"}, {"smiles": "O=C(NC(=O)c1c(F)cccc1F)Nc1ccc(Cl)cc1", "Potency": "inactive"}, {"smiles": "c1ccc(NNc2ccccc2)cc1", "activity change, negative = cytotoxicity": "-1.93% (inactive)"}, {"smiles": "CCCCC(CC)COC(=O)c1ccc(C(=O)OCC(CC)CCCC)c(C(=O)OCC(CC)CCCC)c1", "note": "(stereo not given)", "Potency": "inactive"}, {"smiles": "Nc1c(Cl)cc([N+](=O)[O-])cc1Cl", "Potency": "inactive"}, {"smiles": "O=C(O)C(F)(F)C(F)(F)C(F)(F)C(F)(F)C(F)(F)C(F)(F)C(F)(F)F", "Potency": "inactive"}, {"smiles": "CCOC(=O)C(C)OC(=O)c1cc(Oc2ccc(C(F)(F)F)cc2Cl)ccc1[N+](=O)[O-]", "note": "(stereo not given)", "Potency": "inactive"}, {"smiles": "CCCCCCOC(=O)c1ccccc1C(=O)OCCCCCC", "Potency": "inactive"}, {"smiles": "C=CCc1ccc(OC)cc1", "Potency": "inactive"}, {"smiles": "CCCCOCCOP(=O)(OCCOCCCC)OCCOCCCC", "Potency": "inactive"}, {"smiles": "CCN(CC)N=O", "Potency": "inactive"}, {"smiles": "Oc1cc(Cl)ccc1Oc1ccc(Cl)cc1Cl", "activity change, negative = cytotoxicity": "-14.3% [at 35.3 µM] (inactive)"}, {"smiles": "c1ccc(N=Nc2ccccc2)cc1", "Potency": "inactive"}, {"smiles": "C[C@]12CCC(=O)C[C@@H]1CC[C@@H]1[C@@H]2CC[C@]2(C)[C@@H](O)CC[C@@H]12", "Potency": "inactive"}, {"smiles": "COP(=O)(OC)OC", "activity change, negative = cytotoxicity": "4.88% (inactive)"}, {"smiles": "COc1ccc(C(CN(C)C)C2(O)CCCCC2)cc1", "note": "(stereo not given)", "Potency": "inactive"}, {"smiles": "Cc1c(COC(=O)[C@@H]2[C@H](/C=C(\\Cl)C(F)(F)F)C2(C)C)cccc1-c1ccccc1", "Potency": "inactive"}, {"smiles": "O=C(O)CC[N+](=O)[O-]", "Potency": "inactive"}]}]}
